Bioassay records (PubChem BioAssay)
Only some compounds are listed: those with a hit (about 27% of all), similar ones and a draw of the others.
Cav3 T inh: Cav3.2 calcium influx blockers – cell-based, Fluo-4 calcium fluorescence, FDSS, MLSMR library, primary screen. Cav3.2-expressing cells; active compounds read low. B-score at 10 µM. actives 4% (n = 100,000). AID 449739, 2010;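 active = single-dose well whose peak fluorescence ratio is a statistical outlier from its plate by either plate-standardised score or position-corrected B-score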
CYP2C19 act: human CYP2C19 activators, primary screen, biochemical, luminescence | Cytochrome P450 2C19 (Homo sapiens), P33261 | recombinant CYP2C19, luciferin-H EGE luminescence; active compounds read high; 0 = fully inhibited enzyme, 1 = untreated enzyme | activation factor at 5 µM | 96,000 tested, under 10 active | AID 1025, 2008;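 active = activation factor of at least 2 at 5 µM in the primary screen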;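 also: 0 = wells with 2.5 mM tranylcypromine and 1 = vehicle-only wells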
Target sequence (P33261 whole entry, looked up): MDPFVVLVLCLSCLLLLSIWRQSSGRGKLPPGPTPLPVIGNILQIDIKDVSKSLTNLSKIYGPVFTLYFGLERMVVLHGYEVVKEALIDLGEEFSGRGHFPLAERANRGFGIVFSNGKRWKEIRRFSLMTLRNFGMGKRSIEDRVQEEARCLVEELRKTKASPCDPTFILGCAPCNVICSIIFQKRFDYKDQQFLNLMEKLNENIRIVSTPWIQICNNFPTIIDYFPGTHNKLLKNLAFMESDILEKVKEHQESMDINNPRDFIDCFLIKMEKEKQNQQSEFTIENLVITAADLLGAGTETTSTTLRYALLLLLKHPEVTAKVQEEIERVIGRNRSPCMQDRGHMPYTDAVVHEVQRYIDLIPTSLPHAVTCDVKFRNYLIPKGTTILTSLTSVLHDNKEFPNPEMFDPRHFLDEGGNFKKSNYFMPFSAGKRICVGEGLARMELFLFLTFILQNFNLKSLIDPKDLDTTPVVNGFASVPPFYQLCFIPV
CYP2C19 inhib: blockers of cytochrome P450 2C19 activity – biochemical, luminescence, ADME assay, primary screen. CYP2C19 Supersomes, luciferin-H EGE luminescence, 30 min. inhibition, % at 5 µM. actives 21% (n = 96,000);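 active = CYP2C19 inhibition above a set limit at 5 µM in the primary screen, cut at about 50% in these data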;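 also: plate controls were negative control wells for no effect and 2.5 mM tranylcypromine positive control for full effect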
CYP2C9 activ: human CYP2C9 activators, primary screen, biochemical, luminescence; recombinant CYP2C9, luciferin-H conversion; active compounds read high; factor 1 = untreated enzyme, 0 = blocked; actives 1.4% (n = 96,000); Cytochrome P450 2C9 (Homo sapiens), P11712; activation factor at 5 µM;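 active = activation factor of 2 or more for CYP2C9 at a 5 µM dose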;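 also: 0 = sulfaphenazole-blocked wells and 1 = vehicle-only wells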
CYP2C9 inhib: blockers of cytochrome P450 2C9 activity – biochemical, luminescence, ADME assay, primary screen; CYP2C9 Supersomes, luciferin-H conversion; actives 20% (n = 96,000); P11712; inhibition, % at 5 µM; AID 777, 2007;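 active = blocking of liver enzyme CYP2C9 beyond about 50% at 5 µM, limit read from the data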
Pyk2 oligo antag: antagonists of Pyk2 self-association, primary screen, Q293 cells, FERM NanoBiT luminescence, HTS. z-score (the deposit names both 25 µM and 10 µM). active compounds read low. actives 0.83% (n = 99,000);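 active = Z-score of -3 or lower, scaled per plate to the spread of control and sample wells; inactive = z-score above -3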;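 also: negative z-score means lost luminescence so less FERM oligomerization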
Starred values were filed as active, the others as inactive.

How did CCN(CC)CC(O)COc1ccccc1C(=O)CCc1ccccc1 (stereo not drawn) do in these assays?
Cav3 T inh: 0.53; CYP2C19 act: 0.4; CYP2C19 inhib: 60*; CYP2C9 activ: 0.7; CYP2C9 inhib: 28; Pyk2 oligo antag: 0.63

How did N#Cc1c(C(F)(F)F)cc(-c2cccs2)nc1SCc1ccc(Cl)nc1 do in these assays?
Cav3 T inh: -2; CYP2C19 act: 0.9; CYP2C19 inhib: 8; CYP2C9 activ: 0.4; CYP2C9 inhib: 56*; Pyk2 oligo antag: -0.04

How did CC1CC(N(C(=O)c2ccc(Cl)cc2)c2ccccc2)c2ccccc2N1C(=O)c1ccco1 (stereo not drawn) do in these assays?
Cav3 T inh: -5.7*; CYP2C19 act: 0.1; CYP2C19 inhib: 91*; CYP2C9 activ: 0; CYP2C9 inhib: 97*; Pyk2 oligo antag: -2.5

What do the screens show for `Cc1cc(C)nc(-n2nc(C)c(Br)c2Nc2ccc(Br)cc2)n1`?
Cav3 T inh: -2.1; CYP2C19 act: 0.3; CYP2C19 inhib: 70*; CYP2C9 activ: 0.9; CYP2C9 inhib: 11; Pyk2 oligo antag: -0.01

How did CCCn1c(N2CCN(CC(=O)Nc3ccc4c(c3)OCCO4)CC2)nc2ccccc21 do in these assays?
Cav3 T inh: -4.5*; CYP2C19 act: 0.8; CYP2C19 inhib: 23; CYP2C9 activ: 0.9; CYP2C9 inhib: 14; Pyk2 oligo antag: -2.2

Results for COc1cc2cc(C(c3nnnn3C(C)(C)C)N3CCC(C)CC3)c(=O)[nH]c2cc1OC (stereo not drawn) ?
Cav3 T inh: 0.19; CYP2C19 act: 0.8; CYP2C19 inhib: 15; CYP2C9 activ: 0.7; CYP2C9 inhib: 33; Pyk2 oligo antag: 0.56

What do the screens show for `COc1cc(OC)c(C(=O)CCCN2CCCC2)c(OC)c1`?
Cav3 T inh: 1.3

Results for c1ccc(COc2ccc(OCCn3cncn3)cc2)cc1 ?
Cav3 T inh: -0.49; CYP2C19 act: 0.1; CYP2C19 inhib: 92*; CYP2C9 activ: 0; CYP2C9 inhib: 96*; Pyk2 oligo antag: 0.38

What do the screens show for `O=C(c1c(O)c2ccccc2oc1=O)C1CCCCC1`?
Cav3 T inh: -0.64; CYP2C19 act: 1; CYP2C19 inhib: -5; CYP2C9 activ: 0.4; CYP2C9 inhib: 65*; Pyk2 oligo antag: 0.67

What do the screens show for `CN1CCN(c2ccc([N+](=O)[O-])cc2C(=O)c2ccc(Cl)cc2)CC1`?
Cav3 T inh: 0.067; CYP2C19 act: 0.4; CYP2C19 inhib: 58*; CYP2C9 activ: 0.9; CYP2C9 inhib: 14; Pyk2 oligo antag: -0.48

How did Cc1ccc(-c2cc(-c3ccc4c(c3)OCO4)c(C#N)c(N)n2)o1 do in these assays?
Cav3 T inh: -0.88; CYP2C19 act: 0.8; CYP2C19 inhib: 18; CYP2C9 activ: 0.6; CYP2C9 inhib: 35; Pyk2 oligo antag: -0.98

What do the screens show for `CC(=O)N(c1ccc(Cl)cc1)c1c[nH]c2ccccc12`?
Cav3 T inh: -1.5; CYP2C19 act: 0.1; CYP2C19 inhib: 92*; CYP2C9 activ: 0.3; CYP2C9 inhib: 70*; Pyk2 oligo antag: -1.8

How did O=P(OC1CCCCC1)(OC1CCCCC1)C(O)c1ccccc1 (stereo not drawn) do in these assays?
Cav3 T inh: -2.3; CYP2C19 act: 0.4; CYP2C19 inhib: 65*; CYP2C9 activ: 0.4; CYP2C9 inhib: 55*; Pyk2 oligo antag: 0.34

What do the screens show for `COc1ccc(CNC(=O)c2cnn3c(C(F)F)cc(C)nc23)cc1`?
Cav3 T inh: -0.05; Pyk2 oligo antag: 0.58

Results for COc1ccc(OCC(=O)Nc2ccccc2O)cc1 ?
CYP2C19 act: 0; CYP2C19 inhib: 99*; CYP2C9 activ: 0.1; CYP2C9 inhib: 95*; Pyk2 oligo antag: 2

How did Cc1ccc(OCCNC(=O)c2ccco2)cc1C do in these assays?
Cav3 T inh: 0.29; CYP2C19 act: 0.7; CYP2C19 inhib: 26; CYP2C9 activ: 0.9; CYP2C9 inhib: 10; Pyk2 oligo antag: 0.84

What do the screens show for `O=C(CC1OC(=O)c2ccccc21)c1ccco1` (stereo not drawn)?
Cav3 T inh: 0.034; CYP2C19 act: 1.1; CYP2C19 inhib: -10; CYP2C9 activ: 1.1; CYP2C9 inhib: -11; Pyk2 oligo antag: 0.59

Results for COc1cccc(NC(=O)[C@@H]2CCCN2C(=O)C2CCN(S(=O)(=O)c3ccc(C)cc3)CC2)c1 ?
Cav3 T inh: -0.043; CYP2C19 act: 0.9; CYP2C19 inhib: 8; CYP2C9 activ: 0.8; CYP2C9 inhib: 25; Pyk2 oligo antag: 0.87

Results for CCOC(=O)c1ccc(N2C(=O)CC(NC3CCN(C(=O)c4ccc(F)cc4)CC3)C2=O)cc1 (stereo not drawn) ?
Cav3 T inh: 0.7; CYP2C19 act: 1; CYP2C19 inhib: 1; CYP2C9 activ: 1; CYP2C9 inhib: -3; Pyk2 oligo antag: 0.36

What do the screens show for `S=C(NCCSCc1ccc(Cl)cc1)Nc1ccccc1`?
CYP2C19 act: 0.5; CYP2C19 inhib: 51*; CYP2C9 activ: 0.5; CYP2C9 inhib: 52*; Pyk2 oligo antag: -0.42

What do the screens show for `Cc1sc2nc(SCC(=O)N(C)Cc3ccccc3)n(-c3ccccc3)c(=O)c2c1C`?
Cav3 T inh: -0.11; CYP2C19 act: 1; CYP2C19 inhib: 2; CYP2C9 activ: 0.9; CYP2C9 inhib: 15; Pyk2 oligo antag: -1.8

How did Cc1cc(Cl)ccc1OC(C)c1nnc(N)s1 (stereo not drawn) do in these assays?
Cav3 T inh: -0.24; CYP2C19 act: 0.4; CYP2C19 inhib: 61*; CYP2C9 activ: 1; CYP2C9 inhib: -1; Pyk2 oligo antag: -0.22

Results for Cc1onc(-c2ccccc2Cl)c1C(=O)Nc1ccc(OCC(=O)N2CCOCC2)cc1 ?
Cav3 T inh: -0.042; Pyk2 oligo antag: 0.83

How did Cc1nn(C)c(C(=O)N/N=C/c2ccc(C(F)(F)F)cc2)c1[N+](=O)[O-] do in these assays?
Pyk2 oligo antag: -0.35

How did Cc1nc(-c2c(-c3ccc(O)cc3O)noc2C(F)(F)F)cs1 do in these assays?
Cav3 T inh: -1.6; CYP2C19 act: 0.3; CYP2C19 inhib: 71*; CYP2C9 activ: 1.1; CYP2C9 inhib: -14; Pyk2 oligo antag: -2.9

Results for Cc1ccc2cc(C#N)c(NCCCNC(=O)C3CCCO3)nc2c1 (stereo not drawn) ?
Cav3 T inh: -0.85; CYP2C19 act: 0.8; CYP2C19 inhib: 22; CYP2C9 activ: 0.8; CYP2C9 inhib: 24; Pyk2 oligo antag: -0.1

How did COc1ccc(C(c2nnnn2C(C)(C)C)N2CCN(c3nc4ccccc4s3)CC2)cc1OC (stereo not drawn) do in these assays?
Cav3 T inh: -4*; CYP2C19 act: 0.4; CYP2C19 inhib: 56*; CYP2C9 activ: 0; CYP2C9 inhib: 98*; Pyk2 oligo antag: 0.22

What do the screens show for `Nc1nc(N2CCN(C(=O)c3ccco3)CC2)nc2ccccc12`?
Cav3 T inh: 0.37; Pyk2 oligo antag: -0.3
